VDR inhibitor – blocks the human vitamin D receptor; P11473; VDR-SRC2-3 peptide fluorescence polarization, 2 h; Potency, µM, for the others: max response, negative = inhibition, usual class: inhibitors; 400,000 compounds, 0.93% hits; note: potency is the fitted concentration of half-maximal effect; % is set by controls: 0 for no effect and ±100 for the full control effect
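After 23 nl compound addition and a short centrifugation, plates sat for 2 hours at ambient temperature; polarization of fluorescence then indicated loss of VDR binding to peptide SRC2-3.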
PI5P4Ka inh – inhibitors of human PI5P4K alpha; PI5P4Kalpha enzyme, ADP-Glo luminescence, 60 min; active compounds read low; max response, %; 330,000 compounds, 1.2% hits; AID 652105; active = max response of -50% or lower; inconclusive = between -30% and -50%; inactive = -30% or higher; note: value at the top dose of about 77 µM; % is set by controls: 0 for no effect and ±100 for the full control effect
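PI5P4Kalpha ADP-Glo assay; 5 microM ATP final; 60 min RT reaction; HEPES pH 7.4/EGTA/CHAPS, 5% DMSO; controls lacking substrate or enzyme; luminescent end-point.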
Rango-impB inh – prevents formation of the Rango-importin beta complex | Rango CFP/YFP FRET sensor + importin beta, 45 min | Potency, µM (doses to about 92.2 µM), for inactives: at the top dose inhibition of complex formation | 340,000 compounds, 0.031% hits; calls by dose curve;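 note: potency is the fitted concentration of half-maximal effect; 0% = DMSO wells and 100% = buffer wells lacking importin beta; nearly all actives have a fitted effect of over 15% in size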
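FRET biosensor (snurportin 1 IBB flanked by EYFP and cerulean), 50 nM, with compound 5 min, then 0.125 microM importin beta in PBS, 1 mM DTT, 0.02% Tween-20, 0.1% BSA. CFP/YFP ratio read after 45 min at room temperature; pre-read flags interference.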
PLK1 PBD block – inhibitors of human PLK1 polo-box domain binding. P53350. Plk1 PBD binding of FITC phosphopeptide, fluorescence polarization. Potency, µM, for inactives: max response, negative = inhibition, hits mostly inhibitors. 360,000 compounds, 2.8% hits. AID 720504; note: potency is the fitted concentration of half-maximal effect; series mostly up to about 57 µM; % is set by controls: 0 for no effect and ±100 for the full control effect; nearly all actives have a fitted effect of over 65% in size
GCN5L2 inh – blocks human GCN5L2 histone acetyltransferase; GCN5L2 HAT assay, ThioGlo1 CoA-SH fluorescence; 390,000 compounds, 0.21% hits; AID 504327; Q92830; Potency, µM (titrated, usually from 58.9 µM), inactives show at the highest dose activity change, negative = inhibition, actives largely listed as inhibitors; note: potency is the fitted concentration of half-maximal effect; % is set by controls: 0 for no effect and ±100 for the full control effect
Target sequence (Q92830 whole entry, looked up): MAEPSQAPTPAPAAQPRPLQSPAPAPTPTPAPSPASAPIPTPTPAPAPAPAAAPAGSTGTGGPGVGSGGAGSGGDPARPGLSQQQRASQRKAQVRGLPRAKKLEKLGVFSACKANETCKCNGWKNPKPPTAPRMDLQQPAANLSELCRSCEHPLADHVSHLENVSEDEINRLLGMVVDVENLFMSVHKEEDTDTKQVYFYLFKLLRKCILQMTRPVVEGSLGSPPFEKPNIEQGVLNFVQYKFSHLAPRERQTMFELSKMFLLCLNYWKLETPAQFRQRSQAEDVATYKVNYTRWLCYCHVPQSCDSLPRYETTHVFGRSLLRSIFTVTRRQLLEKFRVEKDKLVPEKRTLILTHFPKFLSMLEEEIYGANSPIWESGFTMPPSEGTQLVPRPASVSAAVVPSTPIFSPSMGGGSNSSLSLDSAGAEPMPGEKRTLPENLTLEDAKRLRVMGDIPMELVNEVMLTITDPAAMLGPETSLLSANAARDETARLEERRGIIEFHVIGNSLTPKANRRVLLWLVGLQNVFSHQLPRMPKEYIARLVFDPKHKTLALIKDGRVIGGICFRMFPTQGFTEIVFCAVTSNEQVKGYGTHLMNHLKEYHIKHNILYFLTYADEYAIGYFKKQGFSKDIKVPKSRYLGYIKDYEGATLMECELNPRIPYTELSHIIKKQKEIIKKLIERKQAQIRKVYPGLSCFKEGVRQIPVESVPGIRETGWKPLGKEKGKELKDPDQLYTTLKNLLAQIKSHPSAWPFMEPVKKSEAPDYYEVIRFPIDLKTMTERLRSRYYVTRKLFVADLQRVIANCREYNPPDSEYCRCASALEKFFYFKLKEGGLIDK
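Free CoA generated was detected with ThioGlo1 (50uM) fluorescence at Ex340nm/Em540nm, read immediately and after 20 min at room temperature. Enzyme, 20 nM in HEPES pH 7.5 buffer, saw compounds 15 min before adding 75uM H3(1-25) peptide and 70uM acetyl-CoA.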
Rango dissoc inh – inhibitors of RanGTP-induced Rango-importin beta complex dissociation. Biochemical FRET Rango-importin beta, RanGTP-induced dissociation. Potency, µM (series often up to 46.1 µM), inactives show at the highest dose activity change, negative = inhibition. 340,000 compounds, 0.071% hits. AID 540253; calls by dose curve; note: potency is the fitted concentration of half-maximal effect; % of control where 0% means no effect; nearly all actives have a fitted effect of over 45% in size
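Two FRET readings bracket the reaction: one 5 min after compound meets Rango–importin beta, another 45 min after RanGTP-RCC1 (0.6 uM Ran, 0.2 uM RCC1, 2 mM GTP) is added. Only the second defines inhibition.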
ADP-Glo interf – ADP-Glo luciferase interference, PI5P4K counter-screen. shares compounds with PI5P4Ka inh. ADP-Glo detection counter-screen, luciferase luminescence, no enzyme. Potency, µM (titrated, usually from 76.9 µM), inactives show top-dose activity change, negative = inhibition, hits mostly inhibitors. 1,100 tested, under 10 active. AID 743285
* = called active by the depositor; ? = inconclusive; · = not tested or not shown. Hits are enriched below; roughly 3.6% of the tested compounds scored in any of these assays. Unless noted, calls come from the whole dose curve; as a rule, active = well fitted curve in the direction sought with a large enough effect; inconclusive = small, poorly fitted or top-dose-only effect, or another doubt; inactive = no such curve, though single readings can be large; an effect the other way counts as inactive or inconclusive.

SMILES | VDR inhibitor | PI5P4Ka inh | Rango-impB inh | PLK1 PBD block | GCN5L2 inh | Rango dissoc inh | ADP-Glo interf
O=C(Cn1cnc2scc(-c3ccccc3)c2c1=O)NCc1ccco1 | -1% | -66* | -2% | -7% | -8% | -4% | -7%
O=S(=O)(Nc1nc(-c2ccccc2)cs1)c1cc(Cl)ccc1Cl | -2% | -51* | -1% | ? | ? | 0% | -2%
O=C(NCc1ccco1)C1Cc2c(-c3cccc(F)c3)ccnc2O1 (stereo not drawn) | · | -65* | · | -11% | · | · | -4%
O=C(O)c1cccc(-c2noc(-c3ccccc3F)n2)c1 | · | · | · | · | -4% | · | ·
CS(=O)(=O)Nc1ccc(C2=NN(C(=O)c3ccco3)C(c3ccccc3)C2)cc1 (stereo not drawn) | -4% | -51* | -5% | -4% | -4% | -9% | 3%
NC(=O)c1ccsc1NC(=O)COC(=O)c1ccc(Cl)nc1 | 15% | -2 | -2% | -5% | 2% | -7% | ·
CCc1ccc(-n2c(N3CCN(c4cccc(C)c4C)CC3)nc3ccccc3c2=O)cc1 | -13% | · | · | · | -8% | · | ·
Cc1ccc(NC(=O)CCC(=O)c2cccs2)cc1 | -8% | -8 | 2% | 0% | -13% | 1% | ·
CC(N)C(=O)NCC(=O)NC1CSSCC(C(=O)O)NC(=O)C(CO)NC(=O)C(C(C)O)NC(=O)C(Cc2ccccc2)NC(=O)C(C(C)O)NC(=O)C(CCCCN)NC(=O)C(Cc2c[nH]c3ccccc23)NC(=O)C(Cc2ccccc2)NC(=O)C(Cc2ccccc2)NC(=O)C(CC(N)=O)NC(=O)C(CCCCN)NC1=O (stereo not drawn) | ? | · | · | · | 6% | · | ·
NC(=O)c1c(NC(=O)C2CC=CCC2C(=O)O)sc2c1CCCCC2 (stereo not drawn) | 71µM* | -53* | ? | 27µM* | -23% | -21% | -3%
NC(=O)c1c(NC(=O)c2ccccc2)sc2c1CCC2 | ? | -51* | 0% | ? | -1% | -1% | -2%
N#Cc1cccc(-c2cncnc2NCc2cccnc2)c1 | -9% | · | · | · | -11% | · | ·
Cc1cc(O)ccc1Nc1cc(-c2cccc(N(C)C)c2)ncn1 | · | · | · | -9% | · | · | -6%
S=C1SCN(Cc2ccccn2)CN1Cc1ccco1 | ? | · | -1% | ? | 18% | -5% | ·
CC(=O)c1ccc(NC(=O)c2cnn3ccccc23)cc1 | 7% | -76* | -4% | -2% | -16% | 27% | -8%
CC/C(O)=C1\C(=O)CC(c2ccccc2)CC1=NCCc1c(C)[nH]c2ccc(C)cc12 (stereo not drawn) | -20% | 13 | 1% | -4% | -3% | 14% | ·
Cn1cc(C(=O)NCCc2ccccc2)c(=O)c2cc(S(=O)(=O)N3CCCCC3)ccc21 | -8% | · | · | · | -2% | · | ·
Cc1ccccc1CN1C(=O)C(C)Sc2ccc(-c3ccco3)cc21 (stereo not drawn) | · | -54* | · | -21% | · | · | -4%
O=C1c2ccccc2C(=O)C1(CO)c1ccc(OC(F)F)cc1 | 8% | 3 | 1% | -29% | -2% | -9% | ·
Cc1ccc(S(=O)(=O)/N=C(/NC(=S)Nc2ccccc2)c2ccccc2)cc1 | -25% | 3 | 0% | ? | 0% | 4% | ·
CCCCn1c(N)c(N(CC(C)C)C(=O)c2cc(-c3ccco3)nc3ccccc23)c(=O)[nH]c1=O | -8% | -59* | -2% | -15% | -5% | -11% | 3%
Cc1ccc(Cn2cc(CCC(=O)NC3CCC(C)CC3)c3ccccc32)cc1 (stereo not drawn) | 2% | · | · | · | -7% | · | ·
c1ccc(C2=Nn3c(Cn4nnc5ccccc54)nnc3SC2)cc1 | 9% | 4 | -3% | 3% | -6% | 25% | ·
Cc1cc2nc(-c3ccc[nH]c3=O)n(Cc3ccc(F)cc3)c2cc1C | 7% | 1 | ? | -1% | -17% | -26% | ·
O=C(NCCCc1nc2ccccc2n1Cc1ccccc1F)c1ccco1 | -2% | · | · | · | 1% | · | ·
SMILES | VDR inhibitor | PI5P4Ka inh | Rango-impB inh | PLK1 PBD block | GCN5L2 inh | Rango dissoc inh | ADP-Glo interf
COc1ccccc1CNc1nc(NCCOc2ccccc2)c2sccc2n1 | · | · | · | -6% | · | · | -6%
COc1ccc(OC)c(C(=O)c2c(N)c(-c3nc(-c4ccc(C)c(C)c4)cs3)c3ccccn23)c1 | 10% | · | · | · | -5% | · | ·
CCOc1ccc(-n2c(=O)c3c4c(sc3n(Cc3cccc(C)c3)c2=O)CCCC4)cc1 | 1% | · | · | · | -2% | · | ·
CC1CCc2c(sc(NC(=O)C3CCCO3)c2C#N)C1 (stereo not drawn) | -24% | 2 | -1% | -17% | 1% | 21% | ·
CCN1CCN(C(=O)Cn2nc(-c3ccc(Cl)cc3)ccc2=O)CC1 | -5% | ? | 3% | -2% | -13% | 25% | -8%
CC(C)(C)NC(=O)Nc1ccc(Cn2cc(C(F)(F)F)ccc2=O)cc1 | -29% | -55* | -1% | 24µM* | -3% | 5% | -1%
COc1ccc(NC(C)=O)cc1NC(=O)CSc1nc2ncccc2[nH]1 | -24% | -55* | 0% | 3µM* | -8% | -6% | 3%
O=c1cc(CN2CCN(S(=O)(=O)c3cccc(Cl)c3)CC2)c2ccc(O)cc2o1 | 2% | -74* | ? | -7% | -28% | ? | -6%
O=C(NC1CCC(O)CC1)c1cc(-c2ccco2)nc2ccccc12 (stereo not drawn) | -24% | -67* | 0% | ? | -23% | -3% | -6%
CCn1c(=O)c2cc(C(=O)N(CC(C)C)CC(C)C)sc2c2ccccc21 | -15% | · | · | · | -13% | · | ·
COc1cccc(-c2cncnc2NCc2ccccc2OC)c1 | ? | · | · | · | -13% | · | ·
CC1(C)C(C(=O)O)N2C(=O)CC2S1(=O)=O (stereo not drawn) | -3% | · | · | · | 8% | · | ·
CCOC(=O)c1c(C)oc2c1c(C=NCCC(=O)O)c(O)c1ccccc12 | -12% | -1 | ? | -27% | -9% | ? | ·
Cc1c(C(=O)N2CCC(C)CC2)c(S(=O)(=O)Nc2cccc(C#N)c2)c(C)n1C | 1% | · | · | · | -6% | · | ·
CCc1nn2c(=O)cc(COC(=O)CNC(=O)c3ccccc3)nc2s1 | 8% | · | · | · | -8% | · | ·
C[C@@H]1C(=O)CC2C(C)(C)CCC[C@]2(C)[C@@]1(O)CCc1ccoc1 (stereo partly drawn) | 0% | · | · | · | · | · | ·
COc1cc(Nc2ncc3c(n2)CCN(Cc2cc(F)cc(F)c2)C3)cc(OC)c1 | 11% | · | · | · | -1% | · | ·
CC(=O)Nc1ccc(C(=O)OCc2ccc(Br)cc2)cc1 | -2% | 22 | 3% | -8% | -2% | 0% | ·
Cc1c(CC(=O)NCCc2ccccc2F)c(=O)oc2c(C)c3occ(C(C)(C)C)c3cc12 | 8% | · | · | · | -8% | · | ·
O=C(NCc1ccccc1)c1cc2ccc(O)cc2oc1=O | ? | -66* | ? | 19µM* | -26% | ? | -12%
O=C(O)c1[nH]c2ccccc2c1NS(=O)(=O)c1ccc(F)cc1 | -4% | -3 | -3% | ? | 0% | -30% | ·

Source: PubChem BioAssay (National Center for Advancing Translational Sciences (NCATS))
